Screening results (PubChem)
dFosB activator: activators of delta FosB homodimer, primary screen, biochemical, fluorescence polarization, TAMRA-CDK5 oligo, single point | 340,000 compounds, 0.99% hits | activation, % at 25 µM | purified delta FosB; percent of positive-control signal above neutral wells | AID 493131, 2011;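 active = mean activation above about 17%, with every replicate also reaching it, limit read from the data, passing the limit was not always enough; inconclusive = only one of the two conditions met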
Target sequence (P13346 whole entry, looked up): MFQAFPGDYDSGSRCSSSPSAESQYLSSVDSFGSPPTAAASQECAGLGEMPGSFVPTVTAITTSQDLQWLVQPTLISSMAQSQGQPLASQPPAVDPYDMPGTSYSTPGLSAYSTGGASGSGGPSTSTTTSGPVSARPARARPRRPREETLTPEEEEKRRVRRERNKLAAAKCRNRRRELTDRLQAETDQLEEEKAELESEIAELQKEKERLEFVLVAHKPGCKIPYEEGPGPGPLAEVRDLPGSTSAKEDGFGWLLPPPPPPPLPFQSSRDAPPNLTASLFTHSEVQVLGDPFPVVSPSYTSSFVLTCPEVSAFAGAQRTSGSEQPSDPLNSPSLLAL
CDK5 p35 inh: inhibitors of human CDK5/p35 kinase, primary screen, biochemical, single concentration; Cyclin-dependent kinase 5 (Homo sapiens) + Cyclin-dependent kinase 5 activator 1 (Homo …; Recombinant CDK5/p35, ADP-Glo luminescence, 60 min; inhibition, % at 10 µM; 330,000 compounds, 0.01% hits;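 active = highest replicate inhibition of at least 50% and at least 75% of replicates reaching 50%; inconclusive = only one of the two criteria met; inactive = both criteria failed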;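 note: plate controls were DMSO neutral control for no effect and GW8510 at 10 µM for full effect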
PvdQ inh: P. aeruginosa PvdQ acylase inhibitors, primary screen, biochemical, fluorescence, plate reader and imaging, single point. PvdQ acylase [Pseudomonas aeruginosa LESB58]. purified PvdQ acylase. inhibition, % at 10 µM. 340,000 compounds, 0.063% hits. AID 488965, 2010; in the data active = inhibition above about 30%, passing the limit was not always enough; inconclusive = no clear call, values can overlap the other calls;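 note: 0% = vehicle neutral wells and 100% = reference inhibitor wells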
PglD inh: C. jejuni PglD acetyltransferase inhibitors, primary screen, biochemical, DTNB colorimetric, single point; purified PglD enzyme, DTNB colorimetric CoA detection; inhibition, % at 12.5 µM; 360,000 compounds, 0.098% hits; AID 602405, 2012; in the data active = inhibition above about 16%, passing the limit was not always enough; inconclusive = no clear call, values can overlap the other calls
FGF22 binding: binders of human FGF22 protein, primary screen, FGF22 synaptogenesis inhibitor project, biophysical, thermal shift, single point. recombinant FGF22 thermal shift, SYPRO orange fluorescence; percent of sucrose octasulfate shift, DMSO zero. activity (Tm shift, normalised), % at 9.99 µM. 340,000 compounds, 1.5% hits;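 active = mean Tm shift, scaled 0 neutral to 100 positive control, at about 1.3% or above, every replicate too, limit read from the data; inconclusive = no clear call, values can overlap the other calls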
Target sequence (Q9HCT0 whole entry, looked up): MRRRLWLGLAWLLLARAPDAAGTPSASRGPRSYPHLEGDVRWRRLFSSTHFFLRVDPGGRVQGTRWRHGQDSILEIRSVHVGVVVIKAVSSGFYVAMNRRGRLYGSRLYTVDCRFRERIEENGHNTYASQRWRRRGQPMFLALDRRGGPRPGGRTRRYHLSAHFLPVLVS
SIRT5 inh: SIRT5 desuccinylase inhibitors, primary screen, biochemical, fluorescence imaging, single point, set 5. NAD-dependent protein deacylase sirtuin-5, mitochondrial (Homo sapiens), Q9NXA8. Purified SirT5, succinyl-peptide AMC, trypsin-coupled fluorescence. inhibition, % at 15 µM. 330,000 compounds, 1.1% hits; in the data active = inhibition above about 15%; inconclusive = no clear call, values can overlap the other calls
Starred values were filed as active, the others as inactive; ? = inconclusive; / = no result given. Rows were chosen to be rich in hits. Some 2.8% of all compounds tested hit in one or more screens of this group.

SMILES	dFosB activator	CDK5 p35 inh	PvdQ inh	PglD inh	FGF22 binding	SIRT5 inh
Oc1ccc(Br)cc1/C=N/Nc1ncc(-c2ccccc2)cn1	30.1*	0.8	-9.7	/	-0.1	-1.2
CCNC(=O)[C@@H]1[C@@H](CO)[C@@H]2Cn3c(ccc(-c4ccncc4)c3=O)[C@@H]2N1Cc1ccc2c(c1)OCO2	/	/	/	-0.2	0.1	-7.6
CCOc1ccc2ccccc2c1C(=O)N1CCN(c2ccccc2)CC1	-5.1	0.0	-9.0	1.4	0.1	18.5*
CC(C)Cc1nnc(NC(=O)Cc2ccc([N+](=O)[O-])cc2)s1	-2.2	1.4	0.7	1.9	0.4	28.8*
Cc1ccc(N(CC(=O)NC(C)(C)C)C(=O)CNC(=O)c2cccs2)c(C)c1	0.5	1.4	-1.9	/	43.1*	-0.8
C/C(=N\NC(=O)C1CC1c1ccccc1)c1cccc([N+](=O)[O-])c1 (configuration not stated)	11.5	-1.0	-16.1	-10.2	/	/
COc1ccc(NC(=O)N(C)C[C@H]2OCc3cnnn3CCCC(=O)N([C@@H](C)CO)C[C@@H]2C)c(OC)c1	/	/	/	1.9	0.1	-3.5
CC1=C(C(=O)N(C(C)C)C(C)C)CC(CC(=O)NC2CCCC2)C(=O)N1CCCN1CCCC1=O (configuration not stated)	/	/	/	-0.4	-0.1	-4.8
O=C(C[C@H]1CC[C@@H]2[C@H](COC[C@H](O)CN2Cc2nccs2)O1)NCc1ccc(Oc2ccccc2)cc1	/	/	/	4.1	0.0	0.3
CCCN(C)C[C@H]1Oc2ncc(Br)cc2C(=O)N([C@H](C)CO)C[C@H]1C	/	/	/	5.1	-0.4	-0.2
COc1ccc2c3c([nH]c2c1)[C@H](CO)N(C(=O)c1ccccc1)CC31CCN(C(=O)CC2CC2)CC1	/	/	/	/	0.3	/
CCOc1ccccc1-c1cc(C(=O)N/N=C/c2ccc3c(c2)OCO3)c2ccccc2n1	3.3	-4.1	1.1	13.5	/	/
N#C[C@@H]1[C@H](c2ccccc2)[C@@H](CO)N1C(=O)Nc1cccc(F)c1	/	/	/	-3.7	0.1	-0.9
CC(/C=C1\SC(=S)N(CCC(=O)Nc2ccc(O)cc2)C1=O)=C\c1ccccc1	23.4*	0.4	-2.4	-4.1	/	-3.4
O=C(NCCS(=O)(=O)NC1CCCC1)c1ccccc1	0.1	1.0	2.1	2.0	0.4	16.7*
CC1(C(=O)NCCCN2CCOCC2)Oc2cccnc2NC1=O (configuration not stated)	2.6	-1.1	5.5	2.4	43.3*	-2.5
O=C(COc1ccc(Br)cc1)Nc1ccc(C(=O)Nc2ccccc2C(=O)O)cc1	-6.4	-0.9	11.9	-0.6	0.0	1.0
CC(=O)N1CCn2c3c(c4cc(C)ccc42)CCCC31 (configuration not stated)	1.0	-1.5	-6.0	-5.3	43.4*	-2.0
COc1ccc(-n2nnc3c(=O)n(CC(=O)N4CCCC4)cnc32)cc1	6.0	0.2	-9.3	-1.2	/	/
Cc1cc(C(=O)N2CCN(c3ccc([N+](=O)[O-])cc3)CC2)co1	-0.7	-0.6	10.7	-6.7	0.4	0.1
Cc1cc(NC(=O)COc2cccc(C)c2C)no1	-9.0	-0.5	-13.7	-2.1	0.0	-2.4
NC(=O)C1CCN(C(=O)CNC(=O)c2ccc(F)cc2)CC1	1.1	-1.5	26.7	/	43.7*	/
CC/C(=N\NC(=O)CSCc1ccccc1Cl)c1ccc2c(c1)OCCO2	-13.7	-1.2	-14.2	1.8	/	/
CC(=O)Oc1ccc(C(=O)Nc2ccccc2C(=O)N2CCCC2)cc1	-1.2	0.3	4.2	-1.6	0.0	-25.6
CC(=O)Nc1ccc2nc(NC(=O)COc3ccccc3Cl)sc2c1	2.4	1.1	-11.7	-5.3	43.2*	-5.3
SMILES	dFosB activator	CDK5 p35 inh	PvdQ inh	PglD inh	FGF22 binding	SIRT5 inh
Cc1ccc(S(=O)(=O)N(C)C[C@H]2Oc3ccc(NC(=O)Nc4ccc(C(F)(F)F)cc4)cc3C(=O)N([C@H](C)CO)C[C@H]2C)cc1	/	/	/	-1.1	2.7*	6.6
COc1ccc(CCNC(=O)CCCNC(=O)Cn2cnc3sc(C)c(C)c3c2=O)cc1OC	-0.7	1.6	10.4	/	43.5*	-4.8
Cc1cccc(Nc2nc(N)c([N+](=O)[O-])c(NCc3ccccc3)n2)c1	39.1*	-0.9	-11.0	0.5	0.3	5.6
COc1ccc(CN2C(=O)c3cccnc3C2Nc2cc(Cl)ccc2OC)cc1 (configuration not stated)	-16.0	-2.0	-8.2	-0.7	/	0.3
Cc1ccc(NC(=O)CSc2nc3[nH]ncc3c(=O)[nH]2)cc1	-8.1	1.4	-5.8	4.8	43.6*	-1.2
Cc1ccc(NC(=S)/N=C(\N)Nc2nc(C)c3cc(C)c(C)cc3n2)cc1C	-4.0	-9.7	-10.3	1.2	43.0*	-2.1
O=C(C[C@@H]1CC[C@H](NC(=O)Nc2cc(F)ccc2F)[C@@H](CO)O1)NCc1ccccn1	/	/	/	-4.1	0.5	0.8
Cc1noc(C)c1NC(=O)N(C)C[C@@H]1OCCCC[C@H](C)Oc2ccc(NC(=O)Nc3ccc(C(F)(F)F)cc3)cc2C(=O)N([C@@H](C)CO)C[C@H]1C	/	/	/	0.5	-0.1	-0.9
C[C@@H]1CCCCO[C@H](CN(C)C(=O)Nc2cccc3ccccc23)[C@H](C)CN([C@@H](C)CO)C(=O)c2cc(NC(=O)Cc3ccccc3)ccc2O1	/	/	/	1.6	0.1	7.8
COc1ccc(S(=O)(=O)Nc2ccc3c(c2)C(=O)N([C@H](C)CO)C[C@H](C)[C@H](CN(C)S(=O)(=O)c2cccs2)OCCCC[C@H](C)O3)cc1	/	/	/	-1.2	-0.1	17.9*
C[C@@H]1CN([C@H](C)CO)C(=O)c2c(c3ccccc3n2C)-c2ccccc2CO[C@@H]1CN(C)C(=O)c1cc(Cl)cc(Cl)c1	/	/	/	/	-0.8	19.0*
CC(NC(=O)COC(=O)/C=C/c1cccc(F)c1)c1ccccc1 (configuration not stated)	0.6	0.6	-7.0	4.0	-0.1	-0.3
Cc1noc(C)c1S(=O)(=O)Nc1ccc2c(c1)C(=O)N([C@@H](C)CO)C[C@@H](C)[C@@H](CN(C)S(=O)(=O)c1cn(C)cn1)OCCCC[C@@H](C)O2	/	/	/	-1.1	1.1	-2.3
O=C(O)COc1ccccc1/C=N/NC(=O)CSc1nc2ccccc2n1Cc1ccc(Cl)cc1	1.5	-2.0	-3.7	1.2	1.4*	2.5
